Laboratory results: PubChem BioAssay (EPA / NIEHS)
Active and inactive are the calls of the source. How the source made its calls: active means hit-call score of the fitted dose curve at least 0.9, where 1 is the maximum; inactive means score below 0.9.

Assays:
[1] = read-out: Transforming growth factor beta 1 (TGFb1), TGFB1 (gene 7040); assay: BSK_KF3CT_TGFb1: BioMAP Diversity Plus: KF3CT Assay for Transforming growth factor beta 1 (TGFb1) Biomarker Activity (AID 2283072); details: primary human keratinocytes with fibroblasts; actives raise or lower the signal
Outline: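 ELISA quantifies TGF-b1 at 24 h post-dose in a primary human skin co-culture of keratinocytes and fibroblasts, with gain or loss judged against DMSO. Parallel SRB total-protein staining flags overt cytotoxicity.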

[2] = read-out: C-C motif chemokine 2 (Homo sapiens) (UniProt P13500); assay: BSK_KF3CT_MCP1: BioMAP Diversity Plus: KF3CT Assay for Monocyte Chemoattractant Protein 1 (MCP1/CCL2) Biomarker Activity (AID 2283073); details: primary human keratinocytes with fibroblasts; actives raise or lower the signal
Outline: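 Human keratinocyte–foreskin fibroblast co-culture; MCP-1 measured by ELISA 24 h after dosing. Bidirectional fit vs DMSO; cytotoxicity tracked by SRB total protein in parallel cultures.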

[3] = read-out: Matrix Metallopeptidase 9 (MMP9), MMP9 (gene 4318); assay: BSK_KF3CT_MMP9: BioMAP Diversity Plus: KF3CT Assay for Matrix Metallopeptidase 9 (MMP9) Biomarker Activity (AID 2283074); details: primary human keratinocytes with fibroblasts; actives raise or lower the signal
Outline: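 ELISA read-out of MMP-9 at 24 h post-dosing in a co-culture of human skin keratinocytes and foreskin fibroblasts. Gain or loss of signal was fitted in both directions against DMSO.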

[4] = read-out: urokinase plasminogen activator (uPA), PLAU (gene 5328); assay: BSK_KF3CT_uPA: BioMAP Diversity Plus: KF3CT Assay for urokinase plasminogen activator (uPA) Biomarker Activity (AID 2283075); details: primary human keratinocytes with fibroblasts; actives raise or lower the signal
Outline: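 Skin co-culture (keratinocytes + foreskin fibroblasts), human primary; 24 h post-dose; uPA by ELISA; gain/loss fit vs DMSO baseline.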

[5] = read-out: CD40, CD40 (gene 958); assay: BSK_LPS_CD40: BioMAP Diversity Plus: LPS Assay for CD40 Biomarker Activity (AID 2283076); details: primary human HUVEC with PBMC; actives raise or lower the signal
Outline: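 HUVEC plus PBMC co-culture stimulated with LPS; CD40 quantified by ELISA 24 h after compound dosing. Fitting was bidirectional relative to DMSO. SRB staining of parallel cultures flagged overt cytotoxicity.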

[6] = read-out: E-selectin (Homo sapiens) (UniProt P16581); assay: BSK_LPS_Eselectin: BioMAP Diversity Plus: LPS Assay for Eselectin Biomarker Activity (AID 2283077); details: primary human HUVEC with PBMC; actives raise or lower the signal
Outline: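 Human umbilical vein endothelial cells co-cultured with PBMC under LPS stimulation; cell-surface E-selectin measured by ELISA 24 h after dosing. Change in either direction versus DMSO, with SRB total-protein staining in parallel cultures for cytotoxicity.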

[7] = read-out: Interleukin-8 (IL8), CXCL8 (gene 3576); assay: BSK_LPS_IL8: BioMAP Diversity Plus: LPS Assay for Interleukin-8 (IL8) Biomarker Activity (AID 2283078); details: primary human HUVEC with PBMC; actives raise or lower the signal
Outline: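 Human umbilical vein endothelial cells co-cultured with PBMC, LPS-stimulated, exposed to compound for 24 h. IL-8 quantified by ELISA; fitted in both directions against DMSO, with SRB total-protein staining of parallel cultures for cytotoxicity.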

[8] = BSK_LPS_SRB: Viability Assessment in the BioMAP Diversity Plus: LPS Assay (AID 2283079); details: primary human HUVEC with PBMC;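 further: total protein by sulforhodamine B absorbance as a cytotoxicity measure; measured one day after compound addition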
Outline: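 Co-culture of human umbilical vein endothelial cells and PBMC, read 24 h after dosing. Total protein by 0.1% SRB staining after 10% TCA fixation, absorbance at 560 nm; bidirectional fit against DMSO.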

[9] = read-out: Monocyte Chemoattractant Protein-1 (MCP1), CCL2 (gene 6347); assay: BSK_LPS_MCP1: BioMAP Diversity Plus: LPS Assay for Monocyte Chemoattractant Protein-1 (MCP1) Biomarker Activity (AID 2283081); details: primary human HUVEC with PBMC; actives raise or lower the signal;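 on AC50: secreted MCP-1 protein quantified by ELISA in culture supernatant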
Outline: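 Human umbilical vein endothelial cells co-cultured with PBMC, LPS-stimulated; secreted MCP-1 measured by ELISA 24 h after compound addition. Bidirectional curve fitting against DMSO baseline; SRB total-protein staining in parallel cultures for cytotoxicity.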

[10] = read-out: Interleukin-1 alpha (IL1a), IL1A (gene 3552); assay: BSK_LPS_IL1a: BioMAP Diversity Plus: LPS Assay for Interleukin-1 alpha (IL1a) Biomarker Activity (AID 2283080); details: primary human HUVEC with PBMC; actives raise or lower the signal
Outline: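 Human umbilical vein endothelial cells co-cultured with PBMC and stimulated with LPS; IL-1a measured by ELISA 24 h after dosing. Bidirectional fitting against DMSO; cytotoxicity checked by SRB staining in parallel cultures.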

Measured: AC50

E-selectin (Homo sapiens), sequence (P16581 whole entry, looked up): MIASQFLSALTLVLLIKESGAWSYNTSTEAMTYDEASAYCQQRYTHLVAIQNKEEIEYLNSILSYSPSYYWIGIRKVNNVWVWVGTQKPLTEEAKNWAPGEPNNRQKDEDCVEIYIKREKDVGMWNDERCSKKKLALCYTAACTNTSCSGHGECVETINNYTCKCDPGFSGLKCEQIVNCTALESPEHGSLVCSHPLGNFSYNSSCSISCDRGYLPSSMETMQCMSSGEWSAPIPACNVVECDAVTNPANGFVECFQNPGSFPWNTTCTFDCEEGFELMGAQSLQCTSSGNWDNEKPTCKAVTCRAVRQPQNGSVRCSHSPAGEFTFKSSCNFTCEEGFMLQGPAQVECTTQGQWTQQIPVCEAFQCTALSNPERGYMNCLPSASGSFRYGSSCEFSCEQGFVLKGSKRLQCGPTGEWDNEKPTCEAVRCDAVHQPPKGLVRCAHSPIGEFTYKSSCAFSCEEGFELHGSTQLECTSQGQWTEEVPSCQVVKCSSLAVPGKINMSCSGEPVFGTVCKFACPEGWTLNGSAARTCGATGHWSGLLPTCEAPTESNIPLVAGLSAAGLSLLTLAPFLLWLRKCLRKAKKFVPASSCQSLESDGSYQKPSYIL

CC(=O)OCC(COC(C)=O)OC(C)=O
not listed: [10]
inactive: all other assays above

O=C1CCCCC1
inactive: all assays above

CC(C)(O)c1ccc(CNC(=O)c2cccnc2Oc2ccc(F)cc2)cc1
not listed: [4]
inactive: all other assays above

CC1=C(C)S(=O)(=O)CCS1(=O)=O
active: [5] 4330 nM
inactive: all other assays above

Cc1cc(SC2=C(O)C[C@@](CCc3ccc(N)cc3)(C(C)C)OC2=O)c(C(C)(C)C)cc1CO
not listed: [10]
inactive: all other assays above

CC(=O)S[C@H](C(=O)N[C@H]1Cc2ccccc2[C@H]2CCC[C@@H](C(=O)O)N2C1=O)C(C)C
inactive: all assays above

CC(C)c1cccc(C(C)C)c1NC(=O)NS(=O)(=O)c1cc(C(C)(C)O)co1
active: [6] 148 nM | [7] 152 nM
inactive: all other assays above

CCc1cc(C2=C(C(=O)O)N(c3ccccc3C(F)(F)F)S(=O)(=O)c3ccccc32)cc2c1OCO2
not listed: [10]
inactive: all other assays above

CC(C)c1cccc(C(C)C)c1
not listed: [10]
inactive: all other assays above

OCC(CO)n1cnc(-c2ccc(F)cc2)c1-c1ccnc(Oc2ccccc2)n1
active: [6] 1090 nM | [7] 544 nM | [9] 510 nM
not listed: [10]
inactive: all other assays above

OCC(O)CO
inactive: all assays above

COC(=O)[C@H]1[C@H]2C[C@@H]3c4[nH]c5cc(OC)ccc5c4CCN3C[C@H]2C[C@@H](OC(=O)c2cc(OC)c(OC)c(OC)c2)[C@@H]1OC
active: [5] 23500 nM | [8] 21800 nM | [9] 18600 nM
not listed: [10]
inactive: all other assays above

NC=O
not listed: [10]
inactive: all other assays above

O=C(Oc1ccccc1)c1cccc(C(=O)Oc2ccccc2)c1
not listed: [10]
inactive: all other assays above

C/C=C/c1ccc(OC)cc1
active: [9] 13800 nM
not listed: [4]
inactive: all other assays above

S=c1[nH]c2ccccc2s1
inactive: all assays above

Cc1cn([C@H]2C=C[C@@H](CO)O2)c(=O)[nH]c1=O
not listed: [8]
inactive: all other assays above

CCCC(=O)O
not listed: [4]
inactive: all other assays above

O=Cc1ccccc1C=O
inactive: all assays above

Cc1ccc(C(C)(C)C)c(O)c1
inactive: all assays above
